Test results as given in the supplement of paper PMC10981050.
Several values for one entry are separate records, joined by “and”; a condition that tells them apart may be missing. Equal entries are not always repeated. Structures can show the parent of a compound that is named as a salt.

Legend:
Assay in all cases: cell viability relative to vehicle control; higher = less cytotoxic
Conditions in all cases: 10 µM
[1] = test system: K562
Outline: (§1)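 Each screen used CRISPR-edited mutant and wild-type clones from four leukaemia lines. Compounds were acoustically dispensed at a single 10 µM dose, and CellTiter-Glo luminescence was read after 48 h with the supernatant first removed. Viability was analysed in Genedata Screener and given as percent of the on-plate vehicle control.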

[2] = test system: MARIMO
Outline: as §1

[3] = test system: MOLM14
Outline: as §1

[4] = test system: OCI-AML2
Outline: as §1

Row | Structure (SMILES) | cell viability ([1]; SRSF2 genotype: SRSF2 P95H/wt) | cell viability ([1]; SRSF2 genotype: SRSF2 wt/wt) | cell viability ([2]; SRSF2 genotype: SRSF2 P95H/wt) | cell viability ([2]; SRSF2 genotype: SRSF2 wt/wt) | cell viability ([3]; SRSF2 genotype: SRSF2 P95H/wt) | cell viability ([3]; SRSF2 genotype: SRSF2 wt/wt) | cell viability ([4]; SRSF2 genotype: P95H/wt) | cell viability ([4]; SRSF2 genotype: wt/wt)
1 | CC(CCC(=O)NCCS(=O)(=O)O)C1CCC2C3C(O)CC4CC(O)CCC4(C)C3CCC12C (stereo unspecified) [Taurochenodeoxycholic acid] | 104% and 101% | 99.3% | 103% | 108% | 104% | 104% | 109% | 97.8%
2 | CCNC(=O)Nc1ccc(-c2nc(N3CCOC[C@@H]3C)c3c(n2)C(C)(C)S(=O)(=O)C3)cc1 | 40% and 38.6% | 34.4% | 56.9% | 51% | 33.5% | 26.9% | 29.6% | 32%
3 | O=S(=O)(O)NC1CCCCC1 [Cyclamic acid] | 102% and 96.3% | 97.2% | 100% | 111% | 104% | 104% | 94.5% | 110%
4 | C[C@@H]1CC[C@@]2(OC1)O[C@H]1C[C@H]3[C@@H]4CC=C5C[C@@H](O[C@@H]6O[C@H](CO)[C@@H](O)[C@H](O)[C@H]6O[C@@H]6O[C@@H](C)[C@H](O)[C@@H](O)[C@H]6O)CC[C@]5(C)[C@H]4CC[C@]3(C)[C@@]1(O)[C@@H]2C [Polyphyllin VI] | 0.36% and 0.31% | 0.44% | 4.95% | 0.84% | 0.85% | 0.55% | 0.28% | 0.33%
5 | O=C(O)c1ccc(O)c(O)c1 [Protocatechuic acid] | 101% and 97.7% | 93.3% | 93.1% | 96.1% | 96.8% | 103% | 98.4% | 104%
6 | COc1cc(O)c(C(=O)c2ccccc2)cc1S(=O)(=O)O [Sulisobenzone] | 99.1% and 89.9% | 94.3% | 95.4% | 104% | 97.8% | 101% | 88.7% | 104%
7 | O=c1nc(N2CCOCC2)oc2c(-c3cccc4c3sc3ccccc34)cccc12 | 92.3% and 93.3% | 90.1% | 93.2% | 102% | 82.6% | 81.6% | 75.1% | 80.3%
8 | COc1ccc(Cn2ccc3ccc(C(=O)NO)cc32)cc1 | 91.2% and 87.7% | 84.4% | 65.9% | 75.9% | 84.1% | 81.6% | 69.3% | 75.5%
9 | C[C@@H](N)c1ccc(C(=O)Nc2ccnc3[nH]ccc23)cc1 | 90.4% and 107% | 105% | 65.8% | 78% | 31.2% | 41.1% | 19.1% | 32.1%
10 | Nc1ccc(S(N)(=O)=O)cc1 [Sulfanilamide] | 99.1% and 101% | 98.9% | 102% | 107% | 96.2% | 102% | 102% | 110%
11 | CN1CC[C@H](c2c(O)cc(O)c3c(=O)cc(-c4ccccc4Cl)oc23)[C@H](O)C1 [Flavopiridol (Alvocidib)] | 6.41% and 17.6% | 8.24% | 10.4% | 4.67% | 3.1% | 0.32% | 4.93% | 15.2%
12 | C[C@H](CCC(=O)O)[C@H]1CC[C@H]2[C@@H]3C[C@H](O)[C@@H]4C[C@H](O)CC[C@]4(C)[C@H]3CC[C@]12C [Hyodeoxycholic acid (HDCA)] | 92.5% and 93.9% | 88.6% | 87.5% | 94.3% | 93.5% | 97.5% | 93.1% | 97.4%
13 | OC(c1cc(C(F)(F)F)nc2c(C(F)(F)F)cccc12)C1CCCCN1 (stereo unspecified) [Mefloquine HCl] | 0.97% and 1.02% | 0.97% | 0.56% | 0.87% | 0.48% | 0.44% | 0.35% | 1.68%
14 | C[S+]([O-])c1ccc(-c2nc(-c3ccc(F)cc3)c(-c3ccncc3)[nH]2)cc1 (stereo unspecified) | 96.3% and 94.8% | 88.4% | 110% | 113% | 109% | 99.9% | 109% | 102%
15 | Cc1cc(C)n(C)n1 [1,3,5-Trimethylpyrazole] | 110% and 105% | 115% | 113% | 109% | 97.9% | 110% | 104% | 104%
16 | Cc1n[nH]c2ncc(C(=O)N3CCC[C@H]3c3ccc(Cl)cc3)cc12 | 101% and 98.5% | 99.8% | 101% | 128% | 88.8% | 105% | 91.4% | 92.8%
17 | Cc1cccc(-c2[nH]ncc2-c2ccc3ncccc3n2)n1 | 97.9% and 108% | 107% | 107% | 114% | 94.6% | 105% | 78.9% | 83.5%
18 | O=C(/C=C/n1cnc(-c2cc(C(F)(F)F)cc(C(F)(F)F)c2)n1)N1CC(F)(F)C1 | 27.6% and 15.9% | 11.8% | 35.7% | 36.6% | 2.44% | 1.55% | 1.41% | 2.6%
19 | CCOC(=O)[C@H](CCc1ccccc1)N[C@H]1CS[C@H](c2cccs2)CN(CC(=O)O)C1=O [Temocapril HCl] | 102% and 101% | 98.8% | 101% | 113% | 99.7% | 102% | 102% | 111%
20 | Cc1ncc(CO)c(CO)c1O [Pyridoxine] | 98.2% and 103% | 97.3% | 107% | 96.3% | 101% | 102% | 106% | 99.6%
21 | CC(NC(=O)C(O)c1cc(F)cc(F)c1)C(=O)NC1C(=O)N(C)c2ccccc2-c2ccccc21 (stereo unspecified) | 99.5% and 96.4% | 99.2% | 96.1% | 97.8% | 102% | 105% | 98.7% | 96.8%

Row | Structure (SMILES) | cell viability ([1]; SRSF2 genotype: SRSF2 P95H/wt) | cell viability ([1]; SRSF2 genotype: SRSF2 wt/wt) | cell viability ([2]; SRSF2 genotype: SRSF2 P95H/wt) | cell viability ([2]; SRSF2 genotype: SRSF2 wt/wt) | cell viability ([3]; SRSF2 genotype: SRSF2 P95H/wt) | cell viability ([3]; SRSF2 genotype: SRSF2 wt/wt) | cell viability ([4]; SRSF2 genotype: P95H/wt) | cell viability ([4]; SRSF2 genotype: wt/wt)
22 | COc1c(C)c2c(c(O)c1C/C=C(\C)CCC(=O)O)C(=O)OC2 [Mycophenolic acid] | 49.9% and 48.3% | 43.2% | 42.2% | 41.6% | 10.9% | 3.65% | 13.9% | 13%
23 | O=C(c1ccc(OCCCc2c[nH]cn2)cc1)C1CC1 [Ciproxifan Maleate] | 89.3% and 91.3% | 87.7% | 85.2% | 90.4% | 95.9% | 93.9% | 71.8% | 83.4%
24 | CCN1CC(CCN2CCOCC2)C(c2ccccc2)(c2ccccc2)C1=O (stereo unspecified) [Doxapram HCl] | 104% and 111% | 112% | 112% | 111% | 104% | 109% | 111% | 95.4%
25 | Cn1c(=O)c(F)c(Nc2ccc(I)cc2F)c2c(=O)n(C[C@@H](O)CO)cnc21 | 66.4% and 83.6% | 77% | 43.7% | 36.3% | 45.7% | 29.8% | 47.5% | 46.9%
26 | C[C@H]1CO[C@@H]2Cn3cc(C(=O)NCc4ccc(F)cc4F)c(=O)c(O)c3C(=O)N12 | 84.6% and 81.9% | 71.5% | 90.2% | 95.4% | 92.8% | 88.8% | 83.9% | 86.6%
27 | O=C(O)c1cccnc1 [Niacin (Nicotinic acid)] | 108% and 98.1% | 109% | 99.3% | 111% | 103% | 101% | 74% | 78.7%
28 | C=CC[C@@H]1/C=C(\C)C[C@H](C)C[C@H](OC)[C@H]2O[C@@](O)(C(=O)C(=O)N3CCCC[C@H]3C(=O)O[C@H](/C(C)=C/[C@@H]3CC[C@@H](O)[C@H](OC)C3)[C@H](C)[C@@H](O)CC1=O)[C@H](C)C[C@@H]2OC [Tacrolimus (FK506)] | 90.3% and 93.4% | 84.9% | 94.3% | 97.2% | 92.2% | 96.3% | 91.4% | 98.2%
29 | CC(C)c1cnn2c(NCc3ccccc3)cc(NCCCCCCN)nc12 | 86.8% and 99.7% | 101% | 89.9% | 87.8% | 95.9% | 98.5% | 89.4% | 87.5%
30 | CC(=O)Nc1nc2c(Oc3cc(-c4ccc(C(F)(F)F)cc4)ncn3)cccc2s1 | 99.6% and 93% | 88% | 93.3% | 103% | 95.9% | 97.7% | 90.6% | 88.9%
31 | COc1ccc2c(c1)c(CC(=O)O)c(C)n2C(=O)c1ccc(Cl)cc1 [Indometacin Sodium] | 97.1% and 90.1% | 101% | 96.7% | 103% | 105% | 101% | 98.3% | 110%
32 | C=C1CC[C@H](O)C/C1=C/C=C1\CCC[C@]2(C)[C@@H]([C@H](C)/C=C/[C@H](C)C(C)C)CC[C@@H]12 [Vitamin D2 (Ergocalciferol)] | 103% and 100% | 102% | 101% | 104% | 93.4% | 102% | 100% | 98.3%
33 | Cc1c(-c2ccnn2C)cc(C(=O)NCc2ccc(S(C)(=O)=O)cn2)c(=O)n1-c1cccc(C(F)(F)F)c1 | 97.6% and 102% | 100% | 112% | 105% | 109% | 106% | 107% | 113%
34 | CN(CC(=O)N(Cc1ccc(C2CCCCC2)cc1)c1ccc(C(=O)O)cc1)S(=O)(=O)c1c(F)c(F)c(F)c(F)c1F | 10.6% and 6.35% | 7.31% | 10.3% | 2.43% | 0.37% | 0.15% | 0.12% | 0.08%
35 | O=C(c1cccc(Br)c1)N1CCC(N2CCCC2)CC1 | 105% and 98.6% | 91.6% | 92.3% | 110% | 105% | 105% | 87.9% | 101%
36 | O=c1cc(-c2ccc(O)c(O)c2)oc2c([C@@H]3O[C@H](CO)[C@@H](O)[C@H](O)[C@H]3O)c(O)cc(O)c12 [Orientin] | 104% and 101% | 101% | 100% | 97.3% | 103% | 103% | 98.8% | 100%
37 | O=C(O)CCN1C(=O)/C(=C/c2ccc(-c3ccc([N+](=O)[O-])cc3)o2)SC1=S | 104% and 106% | 111% | 100% | 98.5% | 93.3% | 101% | 103% | 109%
38 | Nc1ccn([C@H]2CC[C@@H](CO)O2)c(=O)n1 [Zalcitabine] | 111% and 103% | 111% | 107% | 112% | 105% | 107% | 58.7% | 83%
39 | Nc1nc(-c2nn(Cc3ccccc3F)c3ncccc23)ncc1C1CC1 | 110% and 114% | 95.3% | 103% | 101% | 104% | 104% | 83.9% | 86.4%
40 | CCC(=O)OCC(=O)[C@@]1(OC(=O)CC)[C@@H](C)C[C@H]2[C@@H]3CCC4=CC(=O)C=C[C@]4(C)[C@@]3(Cl)[C@@H](O)C[C@@]21C [Beclomethasone dipropionate] | 87.4% and 91.4% | 87.7% | 90% | 97.8% | 86% | 93% | 105% | 117%
41 | Nc1cccc2c1CN(C1CCC(=O)NC1=O)C2=O (stereo unspecified) [Lenalidomide (CC-5013)] | 98.2% and 96.6% | 94.8% | 97.1% | 101% | 91.3% | 93.5% | 118% | 113%
42 | CC(C)(CO)C(O)C(=O)NCCC(=O)O [Calcium D-Panthotenate] | 95.3% and 94.5% | 95.3% | 95.1% | 105% | 96.8% | 97.2% | 95.4% | 94%
